Bioassay records: PubChem, National Center for Advancing Translational Sciences (NCATS)
KDM5B inh: Primary screen for KDM5B Histone Demethylases FDH-coupled qHTS; Lysine-specific demethylase 5B (Homo sapiens), Q9UGL1; KDM5B demethylase, FDH-coupled NADH fluorescence (FDH is formaldehyde dehydrogenase); Potency, µM (highest dose often 57.7 µM), hits mostly inhibitors; 220,000 compounds, 2.6% hits; AID 1347165, 2019; active = well fitted inhibition curve with a large enough effect; note: 0% is about no effect; nearly all actives have a fitted effect of over 70% in size
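Measured: NADH fluorescence change, 30 min, RT. System: KDM5BΔAP 200 nM final, H3K4me3 peptide, α-KG, Fe(II), ascorbate, NAD⁺ plus FDH, pH 7.5 HEPES. Compounds: titrated, 10 min pre-incubation with enzyme.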
* hit, by the source's call; i = inactive; ! = not active in a repeat. Only a selection was taken, and hits are over-represented in it overall. Potency is the fitted concentration of half-maximal effect.

SMILES	KDM5B inh
CNC(=O)c1cccc(-c2cnc(NC(=O)Cc3ccccc3)c3c2CCO3)c1	i
O=C(Nc1cccc2cccnc12)NC1CCCCCC1	i
Cc1cc(C(F)(F)F)nc(CCNC(=O)C2CC3(CCNCC3)CN2)n1 (centres undefined)	i
CC1=C[C@@H](CN(C)CCO)[C@H](C(C)C)C[C@H]1Cc1nnc(-c2ccccc2F)o1	i
CN(CCCNC(=O)CN1CC2CC(C1)[C@H]1CCCC(=O)N1C2)C1CCCCC1 (some centres undefined)	i
CCN(CC)C(=O)c1sc(NC(=O)c2ccc3c(c2)OCO3)c(C(=O)OC(C)C)c1C	i
CCc1ccc(NC(=O)CSc2nc3c(c(=O)[nH]2)CN(Cc2ccc(Cl)cc2)CC3)cc1	i
NC(=O)Cn1ccc2cc(OCC3CCN(C(=O)CCc4ccccc4)CC3)cnc21	31.6µM*
COc1ccccc1NC(=O)C1=CCN(Cc2ccccc2F)CC1	i
O=C(Cn1c(CO)cnc1SCc1c(F)cccc1Cl)NCc1ccccc1	i
Fc1ccc(N2CCN(Cc3csc4c3CCCC4)CC2)cc1	i
CN1C[C@@H](NC(=O)c2ccc(C(C)(C)C)cc2)C[C@H]1c1nc(-c2ccc3c(c2)OCO3)no1	35.5µM*
CN(C)c1ccc(-c2ccnc(N[C@H]3CO[C@H]4[C@@H]3OC[C@H]4OC(=O)NC3CCCCC3)n2)cc1	31.6µM*
COC[C@@H]1CN(c2cnccn2)C[C@H]1C(=O)NCc1ccccc1F	20µM*
CN1CCC2(C1)CN(Cc1ccccc1)c1ccc(C(=O)NCCOc3ccccc3)cc12 (centres undefined)	28.2µM*
Cc1ccc(-c2nnc([C@H]3CCN(C(=O)COCC(=O)O)C3)o2)cc1	i
Cc1nnc(SCC(=O)NCCc2ccco2)c2nn(-c3ccc(Cl)cc3)c(C)c12	i
O=C(Cc1ccc(F)cc1)NCCc1cnc(-c2ccccc2)[nH]1	i
Cc1cn2nnc(C(=O)N3CCC(C(=O)NCc4ccccc4)CC3)c2c(=O)[nH]1	i
O=C(c1cc(-c2ccc(F)cc2)n[nH]1)N1CCC(OCC2CC2)C1 (centres undefined)	i
COc1ccccc1CCC(=O)N1C[C@@H](CO)[C@H](c2ccncc2)C1	i
COc1ccc(NC(=O)c2nnn3c2CN(Cc2cccc(Cl)c2)C(=O)CC3)c(C)c1	i
C(=N\N=C1c2ccccc2-c2ccccc21)/c1cccs1	i
O=S(=O)(Nc1ccc(-c2nnc3n2CCCCC3)cc1)c1ccc2c(c1)OCCCO2	i
CS(=O)(=O)c1ccccc1NC(=O)CNc1cc(Cl)ccc1N1CCCC1	i
SMILES	KDM5B inh
CCCCNC(=O)C1CCN(C(=O)c2ccc(C(F)(F)F)cc2)CC1	i
Cn1cc(-c2cnc3[nH]cc(CC(=O)Nc4ccccc4Cl)c3c2)cn1	31.6µM*
Cn1c(=O)c2c(ncn2CCC(=O)Nc2ccccc2Oc2ccccc2)n(C)c1=O	i
COc1ccc(CCNC(=O)Cc2c(C)c3ccc(OC)c(OC)c3oc2=O)cc1OC	i
CC1CCC(NC(=O)c2ccccc2S(C)(=O)=O)CC1 (centres undefined)	i
COC(=O)CC1C(=O)NCCN1S(=O)(=O)c1cccc(Br)c1 (centres undefined)	i
Cc1ccc(Nc2nc(C(=O)N3CCC(C(=O)N(C)Cc4ccccc4)CC3)cs2)cc1	i
Cc1n[nH]c(C)c1C(N)C(=O)N1CCN(Cc2ccccc2C#N)CC1 (centres undefined)	i
O=c1[nH]c(C2CCCN(Cc3ccccn3)C2)nn1-c1ccccc1 (centres undefined)	22.4µM*
COc1ccc(CNC(=O)COc2ccc(-c3nnc4n3CCCC4)cc2)cc1	i
COc1ccc(CCC(=O)N[C@@H]2CN(S(C)(=O)=O)C[C@H]2CN(C)C)cc1	i
c1cc2nc(C3CCN(C4CCCCC4)C3)[nH]c2cn1 (centres undefined)	39.8µM*!
Cc1nc2ccccc2nc1SCC(=O)NC(C)c1cccc2ccccc12 (centres undefined)	i
COc1ccccc1CCNC(=O)C1CCN(c2nc(Cl)nc3nc[nH]c23)CC1	i
Cc1cccc(C(=O)NCCc2noc(C3CC3)n2)c1	i
CC(CNC(=O)c1ccc(C(C)(C)C)cc1)NC(=O)c1ccc(C(C)(C)C)cc1 (centres undefined)	i
COCCN1Cc2ccc(NCc3ccccc3)nc2C(C)(C(=O)NC2CCOCC2)C1 (centres undefined)	11.2µM*
CCN(CC)c1nc2ccccc2nc1C(=O)Nc1cc(F)ccc1F	i
CCOc1ccc(-c2noc(-c3nnn(-c4cccc(C)c4C)c3N)n2)cc1	i
COc1cc(NC(=O)CCc2c(C)c3ccc(C)cc3oc2=O)cc(OC)c1	i
O=C(O)CCCC(=O)c1cccs1	i
CC(C)c1ccccc1NC(=O)CCc1ncc(-c2ccccc2F)o1	i
CCOc1ccc(-c2nc(C#N)c(NCc3ccccc3Cl)o2)cc1	i
CC1(COc2ccccc2)COc2ccc(C(=O)NCc3cccs3)cc2N1 (centres undefined)	31.6µM*
CCCCN(Cc1ccccc1)c1ccc(C(=O)O)cc1NS(=O)(=O)c1ccc(CC(C)C)cc1	i
SMILES	KDM5B inh
COC(=O)[C@@H](C)NC(=O)NCC(c1ccccc1)c1ccccc1	i
CN(C)c1ccc2nnc(-c3cc(C(=O)NCCc4ccccn4)ccn3)n2n1	35.5µM*
Cc1ccc(NC(=O)Cn2c(=O)n(CCC(=O)N3CCc4ccccc4C3)c(=O)c3ccccc32)cc1	i
Cc1ccc(-c2nnc(CCC(=O)N3CCc4sccc4C3c3cccs3)o2)cc1 (centres undefined)	i
O=C(c1nnn2cc(-c3ccc(F)cc3)[nH]c(=O)c12)N1CCOCC1	31.6µM*
Cc1cc(C(=O)N2CCCCCNC(=O)[C@H]3C[C@H](C(=O)N4CCc5ccccc5C4)C[C@H]32)n(C)n1	i
COCCNC(=O)c1nc(-c2ccccc2OC)c2cnccn12	31.6µM*
Cc1c(Cl)cccc1NC(=O)c1cc(=O)[nH]c2ccc(S(=O)(=O)N3CCOCC3)cc12	i
CCN(Cc1cccc(C)c1)Cn1ncc2cn(-c3ccccc3)nc2c1=O	i
CSC(C)C(=O)NC(C)C1CCCO1 (centres undefined)	i
CCc1c(C)nc2n(c1=O)CN(CCCN(C)C)CN2c1ccccc1OC	i
OC(COc1ccc(Br)cc1)CN1CCCN(c2ccc(C(F)(F)F)cn2)CC1 (centres undefined)	i
CC(Oc1ccc(Cl)cc1Cl)C(=O)Nc1ccnn1C(C)C (centres undefined)	i
Cc1cc(F)ccc1NC(=O)c1ncoc1-c1cccc(Cl)c1	i
O=C(C1CCC1)N1CCC2(CC1)NCCc1c2[nH]c2ccccc12	i
O=C(NCc1cccnc1)c1nc(-c2cccc(C(F)(F)F)c2)c2cnccn12	28.2µM*
Cc1ccc(S(=O)(=O)N2CCNC(=O)C2)c2cccnc12	i
C=C(C)CN1CCN(c2nc3c(c(=O)[nH]c(=O)n3C)n2Cc2cc(C)ccc2C)CC1	i
O=C(c1ccc2c(c1)OCO2)N1CCC2(CC1)N=C(c1ccc(Cl)cc1)NO2	31.6µM*
Cc1ccc(CNC(=O)CSc2n[nH]c(N)n2)cc1F	i
O=C([C@H]1CCC[C@@H](O)C1)N1CCN(c2ccc3nccn3n2)CC1	28.2µM*
CCOc1ccc2nc(SCCNCCO)sc2c1	i
